The record followed here is PMC7862700, “An all-to-all approach to the identification of sequence-specific readers for epigenetic DNA modifications on cytosine”.

Holding throughout (assay): DAPPL (digital affinity profiling via proximity ligation, sequencing); 10 mM Tris-HCl pH 7.5, 50 mM NaCl, 1 mM DTT, 4% glycerol, room temperature, 30 min; GST-TFs on glutathione beads, 16-mer random dsDNA library, 0.1% formaldehyde crosslink after washing; high values mean tight binding
What all share (conditions): protein: recombinant; tags: N-terminal GST; dsDNA, one strand shown

One assay concerns the target T1, FLI1 (Homo sapiens, UniProt Q01543 1-452).
T1 sequence: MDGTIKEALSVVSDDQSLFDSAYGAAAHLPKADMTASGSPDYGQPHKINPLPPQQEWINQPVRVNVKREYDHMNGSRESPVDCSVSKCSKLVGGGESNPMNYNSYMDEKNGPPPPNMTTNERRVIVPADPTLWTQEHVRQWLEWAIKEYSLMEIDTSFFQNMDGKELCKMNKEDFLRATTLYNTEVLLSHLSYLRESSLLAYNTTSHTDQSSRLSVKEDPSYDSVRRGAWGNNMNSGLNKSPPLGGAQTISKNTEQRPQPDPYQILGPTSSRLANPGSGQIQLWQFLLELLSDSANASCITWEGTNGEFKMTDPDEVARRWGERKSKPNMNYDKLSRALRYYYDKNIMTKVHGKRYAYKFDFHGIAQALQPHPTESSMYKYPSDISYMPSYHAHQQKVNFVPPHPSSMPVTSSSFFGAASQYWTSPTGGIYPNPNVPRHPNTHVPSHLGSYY
An outline of the steps: (§1)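 Yeast served to express human transcription factors as GST fusions, which were then captured on glutathione beads and labelled with DNA barcodes. Pooled with a tag-only sample, they were incubated with 200 nmole of a 16-mer random double-stranded DNA library for 30 min at room temperature in Tris/NaCl/DTT/glycerol buffer, washed, crosslinked with 0.1% formaldehyde, ligated by proximity, amplified by PCR and sequenced. Dividing each hexamer's read frequency for a factor by its frequency for the tag-only sample gives the binding signal.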

The target of the next assay is T2, ELK1 (Homo sapiens, UniProt P19419 1-428).
T2 sequence: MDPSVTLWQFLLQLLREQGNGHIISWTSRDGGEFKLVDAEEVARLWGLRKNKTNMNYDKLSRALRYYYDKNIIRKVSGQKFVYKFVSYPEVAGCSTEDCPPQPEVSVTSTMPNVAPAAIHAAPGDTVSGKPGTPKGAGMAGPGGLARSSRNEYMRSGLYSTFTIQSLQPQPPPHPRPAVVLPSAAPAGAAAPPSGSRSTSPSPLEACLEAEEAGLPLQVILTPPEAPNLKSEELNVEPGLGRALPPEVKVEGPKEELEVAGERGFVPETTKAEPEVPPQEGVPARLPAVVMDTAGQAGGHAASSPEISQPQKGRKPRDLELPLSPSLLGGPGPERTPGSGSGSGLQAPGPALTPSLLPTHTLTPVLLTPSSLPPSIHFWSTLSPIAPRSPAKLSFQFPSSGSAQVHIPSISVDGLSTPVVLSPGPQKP
An outline of the steps:
as §1

A further assay deals with T3, GABPA (Homo sapiens, UniProt Q06546 1-454).
T3 sequence: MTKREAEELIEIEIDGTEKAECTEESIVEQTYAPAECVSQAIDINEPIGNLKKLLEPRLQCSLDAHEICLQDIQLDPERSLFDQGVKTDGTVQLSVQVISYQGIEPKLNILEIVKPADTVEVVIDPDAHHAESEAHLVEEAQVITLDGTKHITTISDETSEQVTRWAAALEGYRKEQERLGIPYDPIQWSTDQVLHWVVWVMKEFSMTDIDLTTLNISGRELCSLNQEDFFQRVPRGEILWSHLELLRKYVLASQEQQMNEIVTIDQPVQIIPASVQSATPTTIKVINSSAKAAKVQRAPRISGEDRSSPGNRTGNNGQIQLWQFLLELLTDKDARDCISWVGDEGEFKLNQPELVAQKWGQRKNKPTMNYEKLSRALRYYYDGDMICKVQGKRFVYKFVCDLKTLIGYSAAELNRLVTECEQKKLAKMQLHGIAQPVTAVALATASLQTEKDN
An outline of the steps: as §1

Another assay addresses T4, ERG (Homo sapiens, UniProt P11308 1-479).
T4 sequence: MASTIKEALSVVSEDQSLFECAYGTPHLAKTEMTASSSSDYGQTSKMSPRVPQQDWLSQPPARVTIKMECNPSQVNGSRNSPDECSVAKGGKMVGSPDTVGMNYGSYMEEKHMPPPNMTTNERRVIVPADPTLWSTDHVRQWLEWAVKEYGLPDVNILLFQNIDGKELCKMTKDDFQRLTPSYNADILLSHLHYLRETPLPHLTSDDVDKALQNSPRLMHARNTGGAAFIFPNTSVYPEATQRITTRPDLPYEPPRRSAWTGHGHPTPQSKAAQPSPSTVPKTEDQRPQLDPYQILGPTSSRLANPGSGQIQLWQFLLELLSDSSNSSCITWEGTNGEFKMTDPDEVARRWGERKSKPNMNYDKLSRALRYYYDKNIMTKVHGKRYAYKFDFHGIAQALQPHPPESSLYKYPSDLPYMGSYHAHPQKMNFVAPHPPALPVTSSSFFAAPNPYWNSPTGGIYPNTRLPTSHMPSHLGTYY
An outline of the steps:
as §1

For a further assay, the target named is ELF1 (Homo sapiens, UniProt P32519 1-619). In a few lines:
as §1

The target in another assay is T5, EHF (Homo sapiens, UniProt Q9NZC4 1-300).
T5 sequence: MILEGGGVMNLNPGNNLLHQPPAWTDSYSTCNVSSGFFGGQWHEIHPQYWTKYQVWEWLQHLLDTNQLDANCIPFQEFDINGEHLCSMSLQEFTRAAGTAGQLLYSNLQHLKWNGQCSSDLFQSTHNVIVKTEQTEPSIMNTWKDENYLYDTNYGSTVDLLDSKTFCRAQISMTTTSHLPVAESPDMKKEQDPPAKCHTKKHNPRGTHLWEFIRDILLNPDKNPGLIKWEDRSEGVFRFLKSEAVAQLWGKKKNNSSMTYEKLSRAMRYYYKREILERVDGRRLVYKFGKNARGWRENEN
In a few lines:
as §1

A further assay has as its target SPI1 (Homo sapiens, UniProt P17947 1-270). In a few lines:
as §1

The target of another assay is SPIB (Homo sapiens, UniProt Q01892 1-262). An outline of the steps:
as §1

For another assay, the target named is T6, ELK3 (Homo sapiens, UniProt P41970 1-407).
T6 sequence: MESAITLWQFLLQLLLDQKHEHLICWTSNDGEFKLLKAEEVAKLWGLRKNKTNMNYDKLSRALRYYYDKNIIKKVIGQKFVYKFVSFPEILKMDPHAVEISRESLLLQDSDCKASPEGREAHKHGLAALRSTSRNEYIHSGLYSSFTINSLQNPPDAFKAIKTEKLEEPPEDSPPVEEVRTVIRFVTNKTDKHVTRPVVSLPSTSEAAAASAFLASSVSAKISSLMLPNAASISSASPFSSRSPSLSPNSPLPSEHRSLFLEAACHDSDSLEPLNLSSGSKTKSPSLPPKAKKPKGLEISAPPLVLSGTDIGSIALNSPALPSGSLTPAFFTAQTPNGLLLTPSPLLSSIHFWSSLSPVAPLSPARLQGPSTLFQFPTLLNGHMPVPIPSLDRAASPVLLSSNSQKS
In a few lines: as §1

Chain of ELF1 (P32519 whole entry): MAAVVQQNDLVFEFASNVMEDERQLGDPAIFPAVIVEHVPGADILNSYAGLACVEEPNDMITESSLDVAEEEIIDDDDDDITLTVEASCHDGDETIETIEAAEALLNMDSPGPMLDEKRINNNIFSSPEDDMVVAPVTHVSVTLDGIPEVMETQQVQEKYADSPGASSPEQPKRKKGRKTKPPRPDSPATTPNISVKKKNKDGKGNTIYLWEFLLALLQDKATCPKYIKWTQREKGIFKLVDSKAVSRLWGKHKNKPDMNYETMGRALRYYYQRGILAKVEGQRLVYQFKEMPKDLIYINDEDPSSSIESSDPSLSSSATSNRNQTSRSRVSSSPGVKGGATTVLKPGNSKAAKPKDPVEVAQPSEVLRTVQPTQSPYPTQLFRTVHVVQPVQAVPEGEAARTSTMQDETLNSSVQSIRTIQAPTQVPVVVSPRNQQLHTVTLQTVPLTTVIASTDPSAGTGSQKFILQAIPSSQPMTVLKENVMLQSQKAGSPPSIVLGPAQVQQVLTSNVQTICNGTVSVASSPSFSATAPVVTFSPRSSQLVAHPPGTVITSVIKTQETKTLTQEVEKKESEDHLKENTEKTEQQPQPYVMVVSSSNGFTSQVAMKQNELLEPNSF
Chain of SPIB (Q01892 whole entry): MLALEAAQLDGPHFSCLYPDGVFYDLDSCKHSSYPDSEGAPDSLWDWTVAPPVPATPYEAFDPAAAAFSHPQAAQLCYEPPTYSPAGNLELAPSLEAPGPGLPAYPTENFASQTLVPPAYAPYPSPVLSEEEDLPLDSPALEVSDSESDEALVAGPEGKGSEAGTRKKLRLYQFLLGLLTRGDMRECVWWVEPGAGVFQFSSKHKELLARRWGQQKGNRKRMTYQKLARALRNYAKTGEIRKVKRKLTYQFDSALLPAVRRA

With GCTAAA, the binding signal with FLI1 is 1.06 fold enrichment (6-mer frequency, TF over GST control); with ELK1, 1.12 fold enrichment (6-mer frequency, TF over GST control); with GABPA, 1.07 fold enrichment (6-mer frequency, TF over GST control); in the assay with ERG, 1.07 fold enrichment (6-mer frequency, TF over GST control); in the assay with ELF1 it was 1.08 fold enrichment (6-mer frequency, TF over GST control); with EHF, 1.06 fold enrichment (6-mer frequency, TF over GST control). The binding signal with SPI1 was 1.16 fold enrichment (6-mer frequency, TF over GST control); with SPIB, 1.14 fold enrichment (6-mer frequency, TF over GST control); with ELK3, 1.04 fold enrichment (6-mer frequency, TF over GST control).

As for CTTCGT, the binding signal with FLI1 was 1.34 fold enrichment (6-mer frequency, TF over GST control); with ELK1, 1.45 fold enrichment (6-mer frequency, TF over GST control); in the assay with GABPA, 1.38 fold enrichment (6-mer frequency, TF over GST control); in the assay with ERG it was 1.3 fold enrichment (6-mer frequency, TF over GST control); with ELF1, 1.3 fold enrichment (6-mer frequency, TF over GST control); with EHF, 1.36 fold enrichment (6-mer frequency, TF over GST control). Also, the binding signal with SPI1 is 1.39 fold enrichment (6-mer frequency, TF over GST control); with SPIB, 1.32 fold enrichment (6-mer frequency, TF over GST control); with ELK3, 1.4 fold enrichment (6-mer frequency, TF over GST control).

With GCTTCG, the binding signal in the assay with FLI1 was 1.3 fold enrichment (6-mer frequency, TF over GST control); with ELK1 it was 1.46 fold enrichment (6-mer frequency, TF over GST control); with GABPA, 1.35 fold enrichment (6-mer frequency, TF over GST control); in the assay with ERG, 1.36 fold enrichment (6-mer frequency, TF over GST control); with ELF1, 1.32 fold enrichment (6-mer frequency, TF over GST control); in the assay with EHF, 1.26 fold enrichment (6-mer frequency, TF over GST control). The binding signal with SPI1 was 1.26 fold enrichment (6-mer frequency, TF over GST control); with SPIB, 1.3 fold enrichment (6-mer frequency, TF over GST control); with ELK3 it was 1.4 fold enrichment (6-mer frequency, TF over GST control).

Consider AACAAC, for which the binding signal in the assay with FLI1 was 1.24 fold enrichment (6-mer frequency, TF over GST control); with ELK1, 1.31 fold enrichment (6-mer frequency, TF over GST control); in the assay with GABPA, 1.24 fold enrichment (6-mer frequency, TF over GST control); with ERG, 1.29 fold enrichment (6-mer frequency, TF over GST control); in the assay with ELF1, 1.3 fold enrichment (6-mer frequency, TF over GST control); with EHF, 1.29 fold enrichment (6-mer frequency, TF over GST control). For the same sequence, the binding signal is 1.3 fold enrichment (6-mer frequency, TF over GST control) with SPI1; 1.23 fold enrichment (6-mer frequency, TF over GST control) in the assay with SPIB; 1.34 fold enrichment (6-mer frequency, TF over GST control) with ELK3.

On to CCGCTC, for which the binding signal was 1.53 fold enrichment (6-mer frequency, TF over GST control) with FLI1; 1.52 fold enrichment (6-mer frequency, TF over GST control) with ELK1; 1.39 fold enrichment (6-mer frequency, TF over GST control) with GABPA; 1.47 fold enrichment (6-mer frequency, TF over GST control) with ERG; 1.58 fold enrichment (6-mer frequency, TF over GST control) with ELF1; 1.54 fold enrichment (6-mer frequency, TF over GST control) with EHF. Moreover, the binding signal with SPI1 is 1.48 fold enrichment (6-mer frequency, TF over GST control); with SPIB, 1.59 fold enrichment (6-mer frequency, TF over GST control); with ELK3 it was 1.49 fold enrichment (6-mer frequency, TF over GST control).

AAAATG: the binding signal in the assay with FLI1 was 1.17 fold enrichment (6-mer frequency, TF over GST control); in the assay with ELK1, 1.15 fold enrichment (6-mer frequency, TF over GST control); with GABPA it was 1.16 fold enrichment (6-mer frequency, TF over GST control); with ERG it was 1.2 fold enrichment (6-mer frequency, TF over GST control); with ELF1 it was 1.15 fold enrichment (6-mer frequency, TF over GST control); with EHF, 1.21 fold enrichment (6-mer frequency, TF over GST control). The binding signal with SPI1 was 1.37 fold enrichment (6-mer frequency, TF over GST control); with SPIB, 1.26 fold enrichment (6-mer frequency, TF over GST control); with ELK3, 1.18 fold enrichment (6-mer frequency, TF over GST control).

For CATACT, the binding signal was 1.34 fold enrichment (6-mer frequency, TF over GST control) with FLI1; 1.29 fold enrichment (6-mer frequency, TF over GST control) with ELK1; 1.36 fold enrichment (6-mer frequency, TF over GST control) with GABPA; 1.27 fold enrichment (6-mer frequency, TF over GST control) with ERG; 1.34 fold enrichment (6-mer frequency, TF over GST control) with ELF1; 1.31 fold enrichment (6-mer frequency, TF over GST control) with EHF. Further, the binding signal was 1.33 fold enrichment (6-mer frequency, TF over GST control) in the assay with SPI1; 1.29 fold enrichment (6-mer frequency, TF over GST control) in the assay with SPIB; 1.29 fold enrichment (6-mer frequency, TF over GST control) with ELK3.

As to ATAAAT, the binding signal in the assay with FLI1 was 1.14 fold enrichment (6-mer frequency, TF over GST control); with ELK1 it was 1.15 fold enrichment (6-mer frequency, TF over GST control); with GABPA, 1.15 fold enrichment (6-mer frequency, TF over GST control); in the assay with ERG, 1.15 fold enrichment (6-mer frequency, TF over GST control); with ELF1, 1.15 fold enrichment (6-mer frequency, TF over GST control); with EHF, 1.14 fold enrichment (6-mer frequency, TF over GST control). Moreover, the binding signal was 1.2 fold enrichment (6-mer frequency, TF over GST control) with SPI1; 1.23 fold enrichment (6-mer frequency, TF over GST control) in the assay with SPIB; 1.22 fold enrichment (6-mer frequency, TF over GST control) in the assay with ELK3.
